Where “and” joins values, the source holds several entries; their conditions need not be identical. Equal values may be shown once. Hit rate of the full screen: of about 16,000 compounds, about 120 (0.75%) were called active. Entries that show only a call come without a potency. Inconclusive results (about 4%) are left out. The call rests on the fitted dose curve; in most records, active means well fitted inhibition curve with a large enough effect; inconclusive means small, poorly fitted or top-dose-only effect; inactive means no such curve, though single readings can be large or run the other way. Only a selection was taken, and actives are over-represented in it overall. More than one record can exist for a structure, and the calls need not agree.
Potency means the concentration at half of the fitted maximal effect.

Chain of Rap guanine nucleotide exchange factor 3 (Homo sapiens) (O95398 whole entry, looked up): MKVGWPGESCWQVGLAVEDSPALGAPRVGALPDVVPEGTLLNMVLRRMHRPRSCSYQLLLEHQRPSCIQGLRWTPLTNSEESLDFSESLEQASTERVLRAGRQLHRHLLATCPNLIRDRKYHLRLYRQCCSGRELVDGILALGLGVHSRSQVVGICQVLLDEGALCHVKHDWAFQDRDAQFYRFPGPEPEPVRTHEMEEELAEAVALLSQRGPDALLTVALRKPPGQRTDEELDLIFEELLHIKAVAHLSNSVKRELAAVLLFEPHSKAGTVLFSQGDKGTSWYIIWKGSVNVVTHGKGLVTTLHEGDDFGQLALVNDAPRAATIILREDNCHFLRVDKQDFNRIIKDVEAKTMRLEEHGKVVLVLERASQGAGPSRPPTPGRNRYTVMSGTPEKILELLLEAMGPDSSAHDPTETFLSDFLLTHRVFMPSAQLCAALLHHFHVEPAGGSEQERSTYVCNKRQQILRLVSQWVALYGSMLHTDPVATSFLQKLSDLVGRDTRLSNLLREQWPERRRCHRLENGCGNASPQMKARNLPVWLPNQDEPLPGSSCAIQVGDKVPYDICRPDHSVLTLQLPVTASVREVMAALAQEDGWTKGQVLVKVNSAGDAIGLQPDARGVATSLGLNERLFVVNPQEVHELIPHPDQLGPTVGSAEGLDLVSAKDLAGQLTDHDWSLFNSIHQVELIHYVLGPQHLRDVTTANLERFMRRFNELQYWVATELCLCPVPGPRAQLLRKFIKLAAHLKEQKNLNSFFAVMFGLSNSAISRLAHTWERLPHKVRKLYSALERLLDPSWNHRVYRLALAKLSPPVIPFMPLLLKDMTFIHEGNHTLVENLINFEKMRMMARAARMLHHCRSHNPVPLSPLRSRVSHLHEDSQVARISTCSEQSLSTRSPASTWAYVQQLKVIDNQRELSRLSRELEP

The target in this assay is Rap guanine nucleotide exchange factor 3 (Homo sapiens) (UniProt O95398). The assay can be described thus: Validation qHTS for antagonist of cAMP-regulated guanine nucleotide exchange factor 3 (EPAC1). Further: nearly all actives have a fitted effect of over 75% in size. Conditions: EPAC1 Rap1B-BODIPY-GDP exchange, fluorescence; series mostly up to 150 µM. From the text:
Assay Provider (PI): Xiaodong Cheng Ph.D.
The University of Texas Medical Branch, […], TX
In multi-cellular eukaryotic organisms, the effects of cAMP are transduced by two ubiquitously-expressed intracellular cAMP receptors, the classic protein kinase A/cAMP-dependent protein kinase (PKA/cAPK) and the more recently discovered exchange protein directly activated by cAMP/cAMP-regulated guanine nucleotide exchange factor (EPAC/cAMP-GEF). Both PKA and EPAC are ubiquitously expressed in all tissues, and an increase in intracellular cAMP levels will lead to the activation of both PKA and EPAC. Therefore, careful dissections of the individual role and relative contribution of EPAC and PKA within the overall cAMP signaling in various model systems are critical for further elucidating the mechanism of cAMP signaling. To date no EPAC-specific antagonists and agonist, as well as isoform-specific agonists have been reported, and developing EPAC-specific pharmacological probes to determine the physiological functions that EPAC play in the overall cAMP-mediated signaling remains a major challenge within the research field. Furthermore, identified regulators of EPAC may lead to new mechanism-based therapeutic strategies specifically targeting the EPAC / cAMP-signaling components as EPAC has been implicated to play important roles in major human pathological conditions such as diabetes, heart disease, and cancer.
This qHTS will be used to screen the Molecular Libraries Small Molecule Repository (MLSMR) as a concentration-titration series using the NCGC unique quantitative screening (qHTS) platform to find activators for EPAC1. In addition, this assay will also be used as a counterscreen for the EPAC2 qHTS. This fluorescent based assay is developed and validated for EPAC1 that measures exchange using EPAC effector Rap1 complex with BODIPY-GDP, a GDP analog with a tethered fluorophores. Activators are identified by monitoring the change in fluorescence signal as the exchanged free BODIPY-GDP has a reduced fluorescence compared to Rap1-bound BODIPY-GDP. Increase in signal (activation) is the desired outcome for the EPAC1 agonist while no activity in this assay is desired for the EPAC2 agonist counterscreen.
[1] de Rooij, J., Zwartkruis, F. J., Verheijen, M. H., Cool, R. H., Nijman, S. M., Wittinghofer, A., and Bos, J.L. (1998) Nature 396, 474-477.
Briefly, three uL of reagents (100 nM EPAC1, 250 nM RAP1B-BODIPY-GDP, 50 uM GDP) were dispensed into a 1536-well Greiner black solid-bottom medium binding assay plate. Controls and test compounds (23 nL) were transferred to the plate via a Kalypsys pin tool equipped with a 1536-pin array. The plates were centrifuged at 1,000 rpm for 15 seconds followed by 5 minute incubation at room temperature. The assay plates were read at 5 minute intervals for 30 minutes in the ViewLux plate reader using 480nm excitation and 540nm emission filters. The results were normalized to the […] positive control ATA and DMSO.
`Cc1ccc2c(c1)C(=O)[C@@]1(O)CCN(c3ccccc3)C1=N2`: the Potency result is “inactive”. Regarding `Cc1cccc(CN2CCc3nnc(C(C)NC(=O)C4CCOCC4)n3CC2)c1` (configuration not stated), the Potency entry was “inactive”.

With `COc1ccc2[nH]cc(CCO)c2c1`, the Potency result is “inactive”.

For `Cc1c(C(=O)N(C)Cc2cccc3ncccc23)cnn1-c1nccc(-c2ccccc2F)n1`, the Potency entry was “inactive”.

In the case of `O=c1c(-c2ccc(O)cc2)coc2cc(O)cc(O)c12`, the Potency entry is “inactive”.

On to `O=C(Nc1ccc(C(=O)O)c(O)c1)c1ccccc1`, for which the Potency result is “inactive”. The entry for `CCN1CCN(C(=O)c2sc3ncnc(NCC4CCCO4)c3c2C)CC1` (configuration not stated) is “inactive”; for `CC(C)C[C@@H](CO)N1CCN(Cc2ccccc2)CCC1=O` it is “inactive”; for `CC(NNC(=O)c1ccccc1)c1ccccc1` (configuration not stated) it is “inactive”. The entry for `COc1cc2c(cc1OC)CN(C(=O)[C@@H]1C[C@H](NCc3cn(C)c4ccccc34)CN1C1Cc3ccccc3C1)CC2` is “inactive”; for `OCCN1CCN(CCCN2c3ccccc3Sc3ccc(Cl)cc32)CC1` it is “inactive”; for `CC(C)c1ccc2c(c1)c(SC(C)(C)C)c(CC(C)(C)C(=O)O)n2Cc1ccc(Cl)cc1` it is 28.2 µM (active).

`O=C1c2c(O)cccc2[C@H]([C@@H]2O[C@H](CO)[C@@H](O)[C@H](O)[C@H]2O)c2cc(CO)cc(O)c21`: the Potency result is “inactive”. Take `COc1cc(N)c(N)cc1OC`: the Potency entry was “inactive”. On to `CN(C)c1ccc(/C=C/c2ccnc3c2ccc2ccccc23)cc1`, for which the Potency entry is “inactive”.

Take `Cc1ncc2c(c1CNC(=O)c1ccc3c(c1)OCO3)CCN(C(=O)c1scc3c1CCCC3)C2`: the Potency entry was “inactive”. The figure for `Cc1cc(C)cc(C(=O)N(C)[C@H](Cc2ccc(-c3ccccc3)cc2)C(=O)N[C@@H](Cc2c[nH]c3ccccc23)C(=O)O)c1` is 112 µM (active).

With `Cc1c(-c2ccccc2)oc2cc(O)ccc2c1=O`, the Potency result is “inactive”. For `CCc1cccc2c(C(O)c3c[nH]c4ccccc34)c[nH]c12` (configuration not stated), the Potency entry is “inactive”.

Take `O=S1(=O)CCO[C@H]2CCCC[C@@H]2N1Cc1ccccc1Br`: the Potency result is “inactive”. As for `COC(=O)/C(C)=C/CC12OC(C)(C)C3CC(C=C4C(=O)c5cc6c(c(CCC(C)(C)Cl)c5OC431)OC1(C)CCC(=C(C)C)C6C1)C2=O` (configuration not stated), the Potency entry was “inactive”.

`O=C(/C=C/c1ccc(O)c(O)c1)OC(Cc1ccc(O)c(O)c1)C(=O)O` (configuration not stated): the Potency entry was “inactive and 100 µM (active)”. Then `CC(=O)N[C@@H](Cc1c[nH]c2ccccc12)C(=O)O`, with “inactive”; and `CCc1oc2ccccc2c1C(=O)c1cc(Br)c(O)c(Br)c1`, with 100 µM (active). With `CN1[C@@H]2CCC[C@@H]1CC(NC(=O)c1nn(C)c3ccccc13)C2` (some centres not stated), the Potency result is “inactive”. The entry for `Nc1ccc(/C=C/c2ccc(N)cc2S(=O)(=O)O)c(S(=O)(=O)O)c1` is “inactive”; for `C/C1=C2N=C(/C=C3N=C(/C(C)=C4\[N-]C(C(CC(N)=O)C4(C)CCC(=O)NCC(C)OP(=O)([O-])OC4C(CO)OC(n5cnc6cc(C)c(C)cc65)C4O)C4(C)N=C1C(CCC(N)=O)C4(C)CC(N)=O)C(CCC(N)=O)C\3(C)C)C(CCC(N)=O)C/2(C)CC(N)=O.[CH3-].[Co+3]` (configuration not stated) it is 50.1 µM (active). Then `COc1ccc(C2Sc3ccccc3N(CCN(C)C)C(=O)[C@@H]2OC(C)=O)cc1` (some centres not stated), with “inactive”; and `O=C(Nc1ccc(/C=C/c2ccc(NC(=O)c3cc(S(=O)(=O)O)c4cccnc4c3O)cc2S(=O)(=O)O)c(S(=O)(=O)O)c1)c1cc(S(=O)(=O)O)c2cccnc2c1O`, with 44.7 µM (active); and `NCCC(=O)N[C@H](Cc1cnc[nH]1)C(=O)O`, with “inactive”. Turning to `COc1cccc(-c2oc3ccccc3c(=O)c2O)c1`, the Potency entry is “inactive”. In the case of `C[C@@H]1[C@H](c2ccccc2)OCCS(=O)(=O)N1Cc1ccccc1Br`, the Potency result is “inactive”. The entry for `O=C(O)/C=C/c1ccc(O)c(O)c1` is “inactive”. `O=C(O)CCCc1ccccc1`: the Potency entry was “inactive”. `CC1(C)CC2/C(CO)=C/C=C/[C@](C)(O)CC[C@]21O` (some centres not stated): the Potency result is “inactive”.

Turning to `CC(=O)CC(c1ccccc1)c1c(O)c2ccccc2oc1=O` (configuration not stated), the Potency result was “inactive”.

`O=C(OC1Cc2c(O)cc(O)cc2OC1c1cc(O)c(O)c(O)c1-c1c(C2Oc3cc(O)cc(O)c3CC2OC(=O)c2cc(O)c(O)c(O)c2)cc(O)c(O)c1O)c1cc(O)c(O)c(O)c1` (configuration not stated): the Potency is 63.1 µM (active). The entry for `Cc1cc(O)c(C=O)c(O)c1C(=O)O` is “inactive”; for `CC(=O)Oc1c(-c2ccccc2)oc2c(CC=C(C)C)c3c(c(OC(C)=O)c2c1=O)C=CC(C)(C)O3` it is “inactive”. Then `Cc1ccc(C(=O)N(Cc2cc3cc4c(cc3nc2N2CCOCC2)CCC4)CC2CCCO2)cc1` (configuration not stated), with “inactive”; and `CCCc1c(OCCCOc2ccc(OCC(=O)O)cc2)ccc(CC=O)c1O`, with 100 µM (active). As to `O=C(Nc1ccccc1)O[C@@H]1C[C@H]2CCCC(=O)N3CC[C@@H](C1)[C@@H]23`, the Potency entry is “inactive”.

(Values after PubChem BioAssay AID1645882 (National Center for Advancing Translational Sciences (NCATS), 2021).)
